{"source": "PubChem BioAssay", "note": "The source made the active and inactive calls. Also: test concentration not given here.", "data": [{"experiment": "basal MM1S mitochondrial membrane potential changes, profiling panel, cell-based, JC-1 fluorescence, 24 h, 100 nL compound (AID 1170)", "conditions": "higher = more signal", "values": [{"smiles": "C[C@@H]1NC(=O)C([C@@H](C)OCc2ccccc2)NC(=O)[C@@]23C(=O)N[C@@H](Cc4ccccc4)C2[C@H](C)[C@@]2(C)O[C@H]2C3/C=C/C/C=C\\CNC1=O", "note": "(some centres undefined)", "z-score": 0.186}, {"smiles": "CC1CC/C=C\\[C@H]2OC34C=CCN(c5ccc(Cl)cc5)C(=O)[C@H]3N(CCCCCCO)C(=O)[C@]4(C)C2C(=O)O1", "note": "(some centres undefined)", "z-score": -0.439}, {"smiles": "CC1=C([C@H](O)CCc2ccccc2)[C@H](CO)n2c(=O)n(-c3ccccc3)c(=O)n2C1", "z-score": -1.16}, {"smiles": "CCOC(=O)C[C@H]1[C@H](OC(=O)Cc2ccc3c(c2)OCO3)[C@@H](NC(=O)Cc2ccc(OC)cc2)c2cc(OCCCO)ccc2N1C(=O)Cc1ccc(OC)cc1", "z-score": -0.88}, {"smiles": "COc1ccc(C(O)C2C=CC3C(=O)NC(=O)C3N2Nc2ccc(Cl)cc2Cl)c2ccccc12", "note": "(centres undefined)", "z-score": 0.533}, {"smiles": "C=C1C(=O)C=C2CN(C(=O)c3ccccc3)[C@@](Cc3ccc(OC)cc3)(C(=O)OC)[C@@H]12", "z-score": -1.74}, {"smiles": "COC(=O)[C@@]1(Cc2ccccc2)[C@H]2c3cc(C(=O)N(C)C)n(Cc4ccc(S(C)(=O)=O)cc4)c3C[C@H]2CN1C(=O)c1ccccc1", "z-score": 0.485}, {"smiles": "CCCNC(=O)[C@@]1(c2ccc([N+](=O)[O-])cc2)CC(=O)N(C(C)C)[C@@H]1c1ccc(CO)cc1", "z-score": 0.892}]}, {"experiment": "A549 lung cancer cell viability effects, profiling panel, resazurin fluorescence, 24 h, PK04 Diversity Set (AID 1171)", "conditions": "higher = more signal, called active from +8 up or from −8 down", "values": [{"smiles": "COCCOC(=O)N1C(=O)[C@@]2(c3cc(C#Cc4ccc(OC)cc4)ccc31)[C@H](c1ccc(OCCO)cc1)N1[C@H](c3ccccc3)[C@H](c3ccccc3)OC(=O)[C@H]1[C@@H]2C(=O)NC[C@H](O)c1ccccc1", "z-score": "-0.377 (inactive)"}, {"smiles": "CC1CC/C=C\\[C@H]2OC34C=CCN(Cc5ccccc5)C(=O)[C@H]3N(CCCCCCO)C(=O)[C@@H]4C2C(=O)O1", "note": "(some centres undefined)", "z-score": "0.919 (inactive)"}, {"smiles": "[N-]=[N+]=Nc1ccccc1[C@@H]1OC(c2ccc(OCCCO)cc2)=N[C@]1(CCS(=O)(=O)c1ccccc1)C(=O)NCC(O)CO", "note": "(some centres undefined)", "z-score": "0.575 (inactive)"}, {"smiles": "COC(=O)[C@@]1(Cc2ccccc2)[C@H]2c3cc(C(=O)N(C)C)n(CCSC(=N)N)c3C[C@H]2CN1C(=O)c1ccccc1", "z-score": "-0.541 (inactive)"}, {"smiles": "CC(C)[Si](C#CCCc1ccccc1)(O[C@H](c1ccccc1)c1cn(Cc2ccccc2)nn1)C(C)C", "z-score": "1.43 (inactive)"}, {"smiles": "O=C(NCc1ccc(F)cc1)[C@H]1C[C@H]2C(=O)N3CCC[C@H]3C(=O)N2[C@H]1c1ccc(O)cc1", "z-score": "-0.0909 (inactive)"}, {"smiles": "COC(=O)[C@]1(Cc2ccccc2)N=C(c2ccc(OCCCO)cc2)O[C@@H]1c1ccccc1CN=[N+]=[N-]", "z-score": "-4.59 (inactive)"}, {"smiles": "CC(C)C[C@@H]1NC(=O)[C@@H]2C[C@H](C(=O)NCCCCCCNC(=O)CS)[C@H](c3cccc(OCCO)c3)N2C1=O", "z-score": "0.457 (inactive)"}, {"smiles": "O=C1O[C@@H](c2ccccc2)[C@@H](c2ccccc2)N2[C@@H](c3ccc(OCCO)cc3)[C@]3(C(=O)Nc4ccc(C#CCCO)cc43)[C@@H](C(=O)O)[C@H]12", "z-score": "-0.384 (inactive)"}, {"smiles": "CCCC[C@H]1C[C@@H]1[C@@H]1N(C(C)=O)[C@H](c2cccc(OC)c2)CC12CC2", "z-score": "2.94 (inactive)"}, {"smiles": "C=C(COC)/C(=C/C[C@@H](OC(C)=O)c1ccccc1OCCO)c1cnc2ccccc2c1", "z-score": "-1.69 (inactive)"}, {"smiles": "CN(C)CCCNC(=O)[C@@]1(C)c2ccccc2C(=O)N(Cc2ccc(OC(F)(F)F)cc2)[C@H]1c1ccc(CO)cc1", "z-score": "0.074 (inactive)"}, {"smiles": "C=CC[C@]1(C(=O)NCC(O)CO)COC(c2ccc(OCCCO)cc2)=N1", "note": "(some centres undefined)", "z-score": "-0.106 (inactive)"}, {"smiles": "C=CCC(OC(C)=O)[C@@H]1[C@@H](N(Cc2cccc3ccccc23)C(=O)c2ccc(-c3ccccc3)cc2)c2cc(OCCCO)ccc2N1C(=O)Cc1ccc2ccccc2c1", "note": "(some centres undefined)", "z-score": "0.706 (inactive)"}, {"smiles": "CCCCCC1=C2CNC(CC(C)C)(C(=O)OC)C=C2C(C)C1=O", "note": "(centres undefined)", "z-score": "-0.683 (inactive)"}, {"smiles": "CN1C(=O)[C@@H]2[C@@H](CC(COc3ccccc3)=C3[C@@H](CCc4ccccc4)OB(O)C[C@@H]32)C1=O", "z-score": "-0.453 (inactive)"}, {"smiles": "COC(=O)[C@@]1(Cc2ccc(OC)cc2)[C@H]2c3cc(C(=O)N4CCCC4)n(Cc4ccc(C(F)(F)F)nc4)c3C[C@H]2CN1C(=O)c1ccccc1", "z-score": "-0.266 (inactive)"}, {"smiles": "C=CCC(OC(C)=O)[C@@H]1[C@@H](N(Cc2cc3ccccc3o2)C(=O)Cc2ccc(OC)cc2)c2cc(OCCCO)ccc2N1C(=O)c1ccc2ccccc2n1", "note": "(some centres undefined)", "z-score": "-0.719 (inactive)"}, {"smiles": "[N-]=[N+]=Nc1ccccc1[C@@H]1OC(c2ccc(OCCCO)cc2)=N[C@]1(Cc1ccccc1)C(=O)NCCN1CCOCC1", "z-score": "-0.908 (inactive)"}, {"smiles": "COc1ccc(C(=O)Nc2cccc(CN3C(=O)[C@]4(O[C@H](CC(=O)N5Cc6ccccc6C[C@H]5CO)[C@@H]([Si](C)(C)c5ccc(OC)cc5)[C@@H]4C)c4ccccc43)c2)cc1", "z-score": "-1.31 (inactive)"}, {"smiles": "C=CCN1C(=O)[C@@]2(O[C@@H](CCn3cc([C@H](O)c4ccccc4)nn3)[C@H]([Si](C)(C)c3ccc(OC)cc3)[C@H]2C)c2cc(N3C(=O)c4cccc5cccc3c45)ccc21", "z-score": "-1.94 (inactive)"}, {"smiles": "CC(C)(C)N1CC=CC23O[C@@H]4/C=C\\CCCOC(=O)C4[C@H]2C(=O)N(CCCCCO)[C@@H]3C1=O", "note": "(some centres undefined)", "z-score": "-0.543 (inactive)"}, {"smiles": "CN(C)CCCC[C@@H]1NC(=O)[C@@H]2C[C@H](C(=O)NCCCCCCNC(=O)CS)[C@H](c3ccc(O)cc3)N2C1=O", "z-score": "0.579 (inactive)"}, {"smiles": "CC1CC/C=C\\[C@H]2OC34C=CCN(CCN5CCOCC5)C(=O)[C@H]3N(CCCO)C(=O)[C@@H]4C2C(=O)O1", "note": "(some centres undefined)", "z-score": "-0.467 (inactive)"}, {"smiles": "COc1ccccc1CN1C(=O)c2ccccc2[C@](Cc2ccccc2I)(C(=O)NCC(C)C)[C@@H]1c1ccc(CO)cc1", "z-score": "0.41 (inactive)"}, {"smiles": "COCC(=C=CC[C@H](O)c1ccccc1OCCO)C[C@H](O)COCc1ccccc1", "z-score": "0.857 (inactive)"}, {"smiles": "O=C(NC1CC1)[C@@H]1c2ccccc2C(=O)N(Cc2ccc(OC(F)(F)F)cc2)[C@H]1c1ccc(CO)cc1", "z-score": "1.03 (inactive)"}, {"smiles": "O=C1C2C=CC(C(O)c3c(F)cccc3Cl)N(Nc3ccc([N+](=O)[O-])cc3)C2C(=O)N1c1ccccc1", "note": "(centres undefined)", "z-score": "0.372 (inactive)"}, {"smiles": "C[C@@H]1NC(=O)C([C@@H](C)OCc2ccccc2)NC(=O)[C@@]23C(=O)N[C@@H](Cc4ccccc4)C2[C@H](C)[C@@]2(C)O[C@H]2C3/C=C/C/C=C\\CNC1=O", "note": "(some centres undefined)", "z-score": "-0.0746 (inactive)"}, {"smiles": "CC1CC/C=C\\[C@H]2OC34C=CCN(c5ccc(Cl)cc5)C(=O)[C@H]3N(CCCCCCO)C(=O)[C@]4(C)C2C(=O)O1", "note": "(some centres undefined)", "z-score": "0.523 (inactive)"}, {"smiles": "CC1=C([C@H](O)CCc2ccccc2)[C@H](CO)n2c(=O)n(-c3ccccc3)c(=O)n2C1", "z-score": "-0.331 (inactive)"}, {"smiles": "CCOC(=O)C[C@H]1[C@H](OC(=O)Cc2ccc3c(c2)OCO3)[C@@H](NC(=O)Cc2ccc(OC)cc2)c2cc(OCCCO)ccc2N1C(=O)Cc1ccc(OC)cc1", "z-score": "-0.379 (inactive)"}, {"smiles": "COc1ccc(C(O)C2C=CC3C(=O)NC(=O)C3N2Nc2ccc(Cl)cc2Cl)c2ccccc12", "note": "(centres undefined)", "z-score": "-1.29 (inactive)"}, {"smiles": "C=C1C(=O)C=C2CN(C(=O)c3ccccc3)[C@@](Cc3ccc(OC)cc3)(C(=O)OC)[C@@H]12", "z-score": "-0.701 (inactive)"}, {"smiles": "COC(=O)[C@@]1(Cc2ccccc2)[C@H]2c3cc(C(=O)N(C)C)n(Cc4ccc(S(C)(=O)=O)cc4)c3C[C@H]2CN1C(=O)c1ccccc1", "z-score": "-1.59 (inactive)"}, {"smiles": "CCCNC(=O)[C@@]1(c2ccc([N+](=O)[O-])cc2)CC(=O)N(C(C)C)[C@@H]1c1ccc(CO)cc1", "z-score": "0.0564 (inactive)"}]}]}
